In the supplement of paper PMC11732987, “Enantioselective OTUD7B fragment discovery through chemoproteomics screening and high-throughput optimisation” (Communications Chemistry, 2025):

What follows are compounds tested against USP14 (UniProt P54578) (assay: log2 ratio of Biotin-Ahx-Ub-VS probe labelling (fragment/DMSO); higher = less target engagement (more negative = stronger competition), active = hit call of the paper (q ≤ 0.05, log2 ratio ≤ -1)). Details: compound concentration: 200 uM; treatment time: 3 h.
Chain of USP14 (P54578 whole entry, the tested form may be a part): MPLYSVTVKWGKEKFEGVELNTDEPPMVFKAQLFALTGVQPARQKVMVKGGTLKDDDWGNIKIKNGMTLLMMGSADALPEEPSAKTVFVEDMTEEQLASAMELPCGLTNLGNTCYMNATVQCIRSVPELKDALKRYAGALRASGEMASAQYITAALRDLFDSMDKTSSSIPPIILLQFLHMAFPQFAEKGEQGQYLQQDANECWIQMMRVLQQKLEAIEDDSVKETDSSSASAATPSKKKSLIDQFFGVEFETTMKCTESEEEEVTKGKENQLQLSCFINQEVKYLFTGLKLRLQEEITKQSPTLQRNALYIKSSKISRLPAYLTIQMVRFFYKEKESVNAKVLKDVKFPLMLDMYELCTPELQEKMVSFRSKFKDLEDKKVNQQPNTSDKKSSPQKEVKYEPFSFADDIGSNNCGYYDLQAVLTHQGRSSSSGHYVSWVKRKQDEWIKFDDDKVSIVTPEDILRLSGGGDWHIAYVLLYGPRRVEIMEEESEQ
Method: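 Competitive ABPP in HEK293T cell lysate. Lysates were treated with each chloroacetamide fragment at 200 µM for 3 h, then with Biotin-Ahx-Ub-VS (0.5 µM, 1 h), NeutrAvidin-enriched and analysed by diaPASEF LC-MS/MS. Protein LFQ was median-normalised; average log2 ratio is fragment/DMSO from an unpaired t-test (n=3 treated, n=44 DMSO). Hits: q ≤ 0.05, log2 ratio ≤ -1, unique peptides ≥ 2.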

log2 ratio of Biotin-Ahx-Ub-VS probe labelling, inactive:
Cl.O=C(CCl)N1CCC(Cc2nccs2)C1 (stereo not given) -0.2, CNC(=O)C1CCN(C(=O)CCl)CC1 -0.146, Cc1ccc(N(CCC#N)C(=O)CCl)cc1C -0.623, Cl.O=C(CCl)N1CCCC(c2ncc[nH]2)C1 (stereo not given) -0.141, O=C(CCl)NCc1cccc(N2CCCC2=O)c1 -0.0996, O=C(CCl)N[C@H]1CCS(=O)(=O)c2ccccc21 -0.0969, CC(=O)C1CCCCN1C(=O)CCl (stereo not given) -0.101, CC(C)n1nccc1NC(=O)CCl -0.146, Cc1ccc(CC(NC(=O)CCl)c2ccccn2)cc1.Cl (stereo not given) -0.0182, N#Cc1cnn(-c2ccccc2)c1NC(=O)CCl -0.345, CC(NC(=O)CCl)c1cccc(Cl)c1 (stereo not given) -0.42, COc1ccc(C2CCCN2C(=O)CCl)c(OC)c1 (stereo not given) -0.545, C#Cc1cccc(NC(=O)CCl)c1 -0.191, O=C(CCl)N1CCCC2CCCCC21 (stereo not given) -0.25, O=C(CCl)NCc1ccc(Cl)cc1 -0.109, Cl.Cn1c(CNC(=O)CCl)nc2cccnc21 -0.0826, O=C(CCl)Nc1ccc(F)cc1F -0.106, Cl.O=C(CCl)NCc1ccnc(Oc2ccccc2F)c1 -0.153, NC(=O)C(Cc1ccccc1)NC(=O)CCl (stereo not given) -0.156, O=C(CCl)N1CCOCCC1c1ccccc1 (stereo not given) -0.111, CCN(Cc1ccc(C#N)cc1F)C(=O)CCl -0.392, O=C(CCl)NCCC1=CCCCC1 0.0195, Cc1noc(N2CCN(C(=O)CCl)CC2)n1.Cl 0.347, O=C(CCl)N1CCC(OCc2ccccc2F)CC1 0.0975, O=C(CCl)N1CCN(C(=O)Nc2ccccc2)CC1 0.127, O=C(CCl)Nc1cccc(NC(=O)c2ccccc2)c1 0.235, COCC[C@@H](NC(=O)CCl)c1ccccc1 0.0709, Cc1cc(Cl)ccc1NC(=O)CCl -0.0914, O=C(CCl)NC1CCN(C(=O)C2CCCCC2)CC1 -0.0275, CN(Cc1nc2ccccc2[nH]1)C(=O)CCl.Cl 0.0145, Cl.Cn1ncc2c1CCCC2NC(=O)CCl (stereo not given) -0.227, O=C(CCl)N1CCC(C(=O)N2CCCC2)CC1 -0.0629, Cc1ccc(C(=O)NCCNC(=O)CCl)cc1 -0.414, O=C(CCl)N1CCC(c2nc3ccccc3o2)CC1 -0.483, CC1CN(c2ccc(NC(=O)CCl)cc2)CC(C)O1 (stereo not given) -0.0454, Cc1cc(C2CCCN2C(=O)CCl)nn1C.Cl (stereo not given) -0.361, O=C(CCl)Nc1ccc(Cl)c(F)c1 -0.481, CC(=O)Nc1ccc(NC(=O)CCl)cc1 0.0669, CC(NC(=O)CCl)c1cc2n(n1)CCCC2.Cl (stereo not given) -0.363

log2 ratio of Biotin-Ahx-Ub-VS probe labelling, active:
Cn1cc(CN(Cc2ccc(Cl)cc2)C(=O)CCl)cn1 -1.03
